In PubChem BioAssay AID504332 (National Center for Advancing Translational Sciences (NCATS), 2011):
The campaign covered roughly 350,000 compounds. About 31,000 (8.9%) were called active. Inconclusive results (about 15%) are left out. The sample holds actives, similar compounds and a random draw of the others, so the mix is not that of the screen. A number with no mark means an inactive call. The call rests on the fitted dose curve; in most records, active means well fitted inhibition curve with a large enough effect; inconclusive means small, poorly fitted or top-dose-only effect; inactive means no such curve, though single readings can be large or run the other way.

Target: Histone-lysine N-methyltransferase EHMT2 (Homo sapiens) (UniProt Q96KQ7)
Sequence (Q96KQ7 913-1193 limits assumed): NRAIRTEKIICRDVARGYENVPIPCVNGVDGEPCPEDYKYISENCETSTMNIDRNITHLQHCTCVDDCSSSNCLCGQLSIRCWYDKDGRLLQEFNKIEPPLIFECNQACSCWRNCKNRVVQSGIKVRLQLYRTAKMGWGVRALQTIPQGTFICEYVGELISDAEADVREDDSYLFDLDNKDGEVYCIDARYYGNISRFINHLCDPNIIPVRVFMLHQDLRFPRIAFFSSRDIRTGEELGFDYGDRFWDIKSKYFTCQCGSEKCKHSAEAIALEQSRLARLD
Test: qHTS Assay for Inhibitors of Histone Lysine Methyltransferase G9a; further: nearly all actives have a fitted effect of over 75% in size
Conditions: G9a H3K9 monomethylation, AlphaScreen, 2 h; series mostly up to 59 µM; activity, negative = inhibition: at the top concentration
From the text: Methylated lysines, on the N-terminal tails of histone proteins serve as epigenetic markers to recruit factors that can then modify local chromatin structure to lead to functional consequences. G9a and other members of the SUV39 family of the SET domain-containing superfamily of histone lysine methyltransferases (HMT) have been identified to specifically methylate Lys9 of histone H3 (H3K9). G9a catalyzes the mono- and di-methylation of H3K9 in mammalian euchromatic regions, where the resulting H3K9me2 is indicative of transcriptional repression. […] The inhibition of G9a will result in transcriptional activation and work synergistically with DNA methyltransferase and histone deacetylase inhibitors, to kill cancer cells. This qHTS assay for identification of G9a inhibitors is a chemiluminescence based AlphaScreen (PerkinElmer). Methylation of biotinylated-histone peptide is measured through specific antibody-based detection, in conjunction with streptavidin-coated donor and anti-IgG antibody-coated acceptor beads. The method is particularly well suited for detection of inhibitors acting by the desired histone peptide competitive mechanism and is applicable to testing other HMTs. Although AlphaScreen has significant advantages with its utility in a variety of epigenetic target assays, the primary screening data provided in this deposition should be used with caution due to the prevalence of screening artifacts. An AlphaScreen counterscreen is highly recommended to be run against any putative actives to eliminate non specific artifacts. Alternatively, one can use other AlphaScreen assays in PubChem to filter out promiscuous hits. Quinn et al. A chemiluminescence-based method for identification of histone lysine methyltransferase inhibitors. Mol Biosyst 6(5): 782-8. 2010. PMID: 20567762 [2] Baell,Holloway. New substructure filters for removal of pan assay interference compounds (PAINS) from screening libraries and for their exclusion in bioassays. J Med Chem. 53(7):2719-40. 2010. PMID: 20131845 NIH Molecular Libraries Probe Production Network [MLPCN] NIH Chemical Genomics Center [NCGC] Structural Genomics Consortium (SGC) NIH Grant: 5U54 MH084681-02
To each well of a 1,536w plate, 2ul of HMT enzyme (final 20nM) were added, using a nanoliter dispenser. The G9a- and GLP-inhibitor BIX-01294 (CID: 25150857) are used as an intraplate control, with a 16-point titration in duplicate. A Kalypsys pin-tool transferred 23nl of library compound solution in DMSO to each well. Following a 15 min incubation of enzyme with compounds at room temperature, 1ul mixture of b-H3K9 peptide substrate (final 500nM) and SAM cofactor (final 20uM) were added. Reactions were allowed to proceed at room temperature for 2 hours. Methylated b-H3K9 peptide product was detected with 0.5 ug/mL rabbit polyclonal anti-monomethyl histone H3K9 antibody (Abcam Inc., Cambridge, MA) and 20 ug/mL each streptavidin-coated donor and anti-rabbit IgG acceptor AlphaScreen beads. Antibody and beads were added in a 1ul dispense, for a final volume of 4ul, and plates were incubated, protected from the light, for 10 min at room temperature. Microplates were then read on an EnVision multilabel plate reader using the 1,536 plate HTS AlphaScreen aperture (excitation time 80 ms, measurement time 240 ms).
On the % scale 0 is the no-effect control and ±100 the full control effect; potency means the concentration at half of the fitted maximal effect.

Row | SMILES | activity, negative = inhibition | Potency
1 | Cc1oc2ccc(O)c(CN3CCCCC3)c2c1C(=O)Nc1cccc(C(F)(F)F)c1 | -4.04% (inactive) | –
2 | Cc1cccc(NC(=O)CN2CCN(C(=O)C3CCN(C(=O)/C=C/c4ccccc4)CC3)CC2)c1C | 14.7% [at 2.33 µM] (inactive) | –
3 | O=C(CSC1=NS(=O)(=O)c2cc(F)ccc2N1)Nc1ccccc1F | -42.2% [at 102 µM] (inactive) | –
4 | Cc1cc(C)c2oc(C(=O)Nc3ccc(S(=O)(=O)N(C)c4ccccc4)cc3)cc(=O)c2c1 | 3.25% (inactive) | –
5 | COc1cccc(NC(=O)CN(C)C(=O)CSC(=S)N2CCCC2)c1 | – | 14.1 µM (active)
6 | CN1C(=O)/C(=C/c2ccco2)SC1=Nc1cccc(C(=O)O)c1 | – | 28.2 µM (active)
7 | CC(C)Oc1ccc(S(=O)(=O)N2CCOCC2)cc1NC(=O)C1CCCC1 | -4.09% (inactive) | –
8 | COc1ccc(CNC(=O)CSc2nc3ccccc3nc2Cc2ccccc2)cc1 | 1.61% (inactive) | –
9 | CN(C)S(=O)(=O)c1cccc(NC(=O)COc2ccc3ccccc3c2)c1 | -10.1% [at 12.7 µM] | –
10 | CCN(CCCNC(=O)Cn1ncc2c3ccccc3n(C)c2c1=O)Cc1ccccc1 | 1.37% (inactive) | –
11 | Cc1cc(/C=C2/SC(=O)N(CC(=O)N3CCCC3)C2=O)ccc1N1CCOCC1 | -34.9% [at 102 µM] (inactive) | –
12 | O=C(COc1ccccc1[N+](=O)[O-])N/N=C/c1ccc[nH]1 | -11.5% [at 102 µM] (inactive) | –
13 | Cc1cccc(NC(=O)Cn2cc(S(=O)(=O)Cc3ccccc3Cl)c3ccccc32)c1 | 0.568% (inactive) | –
14 | Cc1ccc2oc(C(=O)Nc3ccc(S(=O)(=O)N4CCCCCC4)cc3)cc(=O)c2c1 | 11.5% (inactive) | –
15 | CCCOC(=O)Nc1sc2c(c1C(=O)OCC)CCC2 | 18% [at 102 µM] | –
16 | COc1ccc([C@H]2CC(=O)C=C(/C=C/c3ccccc3)C2)cc1 | -12.4% [at 2.33 µM] (inactive) | –
17 | COc1ccccc1C(=O)Nc1ccc(C)c(S(=O)(=O)N2CCCCC2)c1 | -43% [at 102 µM] (inactive) | –
18 | COc1cc(C(=O)Nn2c(O)c(C3=c4ccccc4=NC3=O)sc2=S)ccc1O | – | 44.7 µM (active)
19 | CC1(C)CC(CCC(=O)Nc2ccccc2Cl)C(=O)O1 (centres undefined) | 20.1% (inactive) | –
20 | CC(=O)c1c(C)[nH]c(=S)c(C#N)c1-c1ccc(F)cc1 | – | 1.41 µM (active)
21 | O=C(NCc1ccccc1)[C@H]1C[C@@H]1[C@H](NP(=O)(c1ccccc1)c1ccccc1)c1ccccc1 | – | 28.2 µM (active)
22 | CN(CC(=O)Nc1ccc(Cl)cc1)CC(=O)Nc1cccc2ccccc12 | -44.6% [at 12.7 µM] | –
23 | Cc1ccc(Cn2c(C)c3cnn(CC(=O)NCc4ccccc4)c(=O)c3c2C)cc1 | -9.83% (inactive) | –
24 | O=C(CN1CCc2ccccc21)NC(c1ccccc1)c1ccccc1 | – | 39.8 µM (active)
25 | CC(NC(=O)CN(C)S(=O)(=O)c1ccc(F)cc1)C1CC2CCC1C2 (centres undefined) | 11.8% [at 12.7 µM] | –

Row | SMILES | activity, negative = inhibition | Potency
26 | Cc1ccc(S(=O)(=O)N(C)C)cc1NC(=O)COC(=O)c1c(C)noc1C | -6.63% (inactive) | –
27 | COC1=C(N2CCOCC2)C(=O)c2ccccc2C1=O | – | 3.55 µM (active)
28 | Cc1ccc(NS(=O)(=O)c2ccc3c(c2)CC(=O)N3)cc1Cl | -0.894% [at 12.7 µM] | –
29 | COc1cccc(C(=O)NC2(C(F)(F)F)C(=O)Nc3c2c(=O)[nH]c(=O)n3-c2ccc(C)cc2)c1 (centres undefined) | -0.967% (inactive) | –
30 | C#CCOCCOCCOCCNc1nc(N2CCN(C(=O)CCCCCCCCCCNC(=O)[C@H]([C@@H](C)CC)n3cc(CCCCN=C(N)N)nn3)CC2)nc(N2CCN(C(=O)CCCCCCCCCCNC(=O)[C@H](CO)n3cc(CCCSC)nn3)CC2)n1 | 10.6% [at 2.33 µM] (inactive) | –
31 | COC(=O)[C@@H](NC(=O)Nc1cc(Cl)ccc1C)C(C)C | 35.1% [at 102 µM] | –
32 | CN(C)CCCNC(=O)c1ccc2[nH]c3ccccc3c2c1 | 38.1% [at 0.501 µM] | –
33 | CN(C)S(=O)(=O)N1CCC(Oc2cccc(C(=O)NCCCC3CCCC3)c2)CC1 | 69.6% [at 102 µM] | –
34 | NS(=O)(=O)c1ccc(CCNC(=O)CN2C(=O)c3ccccc3S2(=O)=O)cc1 | -0.171% [at 102 µM] (inactive) | –
35 | Cn1c(Cc2csc(N)n2)nnc1SC/C=C/c1ccccc1 | 12.8% [at 12.7 µM] | –
36 | CCNC(=S)N(CCc1c(C)[nH]c2ccc(C)cc12)Cc1ccco1 | – | 50.1 µM (active)
37 | O=C(Nc1cccc(C(F)(F)F)c1)c1cnccn1 | 7.12% [at 102 µM] | –
38 | Cc1ccc(OCCSc2nc(C)c(Cc3ccccc3)c(=O)[nH]2)cc1 | -9.13% (inactive) | –
39 | CCOc1ccc(CNC(=O)c2ccc3c(c2)nnn3C2CCCC2)cc1 | 7.24% (inactive) | –
40 | CCc1nnc(NS(=O)(=O)c2ccc(NS(=O)(=O)c3ccccc3)cc2)s1 | 2.62% [at 12.7 µM] | –
41 | Cc1ccnc(N2C(=O)c3ccccc3C2Nc2ccc3c(c2)OCCO3)c1 (centres undefined) | – | 79.4 µM (active)
42 | CCc1ccccc1S(=O)(=O)Cc1ccc(C(=O)NCCc2ccccc2)o1 | 21.5% [at 102 µM] | –
43 | CN(C)c1ccc(/C=C/C(=O)c2ccc(C(C)(C)C)cc2)cc1[N+](=O)[O-] | – | 12.6 µM (active)
44 | CCOC(=O)c1cc(NC(=O)c2ccc(F)cc2)c(=O)n2c1oc1ccccc12 | -36% (inactive) | –
45 | O=C1OC(C(=O)Nc2cccc(Br)c2)Cc2ccccc21 (centres undefined) | 6.55% (inactive) | –
46 | Cc1c(-c2nc(-c3ccc4c(c3)OCO4)no2)nnn1-c1ccc(Br)cc1F | 6.85% (inactive) | –
47 | Cc1cc(C)cc(C(=O)NCC(=O)OCC(=O)N2CCCCC2)c1 | 14.1% [at 102 µM] | –
48 | COc1ccccc1C1/C(=C(/O)c2ccc(OC(C)C)cc2)C(=O)C(=O)N1c1cc(C)on1 (centres undefined) | – | 1.26 µM (active)
49 | COc1ccc(NC(=O)CN(C)C(=O)c2cc(C3CC3)nn2-c2ccccc2)cc1 | -2.32% [at 2.33 µM] (inactive) | –
